According to PubChem BioAssay (NCATS):
Inconclusive results are not listed. Active and inactive are the calls of the source. Calls come from the whole dose curve; as a rule, active = well fitted cell-killing curve with a large enough effect; inconclusive = small, poorly fitted or top-dose-only effect, or effect the other way; inactive = flat fitted curve, though single readings scatter. Where a SMILES comes first, the peptide text is derived from it. The star is where a group is joined. βNA = c1ccc2cc(N*)ccc2c1; Cbz = O=C(OCc1ccccc1)*

Columns and labels:
Assay in all cases: Primary qHTS to identify gynecologic anti-cancer compounds using libraries of approved drugs and bioactive compounds (AID 1345084); note: nearly all actives have a fitted effect of over 55% in size
Conditions in all cases: Gynecologic cancer cell panel viability, ATPlite luminescence, 48 h; series mostly up to 57.5 µM
OV90 = tested on: OV90
Outline: (§1)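 Cytotoxicity screen measuring ATP content by luciferase luminescence. Each compound is applied at five concentrations for 48 h at 37 C with 5% CO2.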

PA-1 = tested on: PA-1
Outline: as §1

SKOV3 = tested on: SKOV3
Outline: as §1

Tov-21-G = tested on: Tov-21-G
Outline: as §1

Tov112D = tested on: Tov112D
Outline: as §1
% is set by controls: 0 for no effect and ±100 for the full control effect.

COc1cc(C(=O)OC[C@@]2(O)CO[C@@H](O[C@H]3[C@H](Oc4ccc(O)cc4)O[C@H](CO)[C@@H](O)[C@@H]3O)[C@@H]2O)cc(OC)c1O
inactive: Potency (OV90) | Potency (PA-1) | Potency (SKOV3) | Potency (Tov-21-G) | Potency (Tov112D)

C/C=C/C=C/C(O)=C1/C(=O)[C@]2(C)C(=O)[C@@](C)(O)[C@H]1[C@H]([C@@]1(C)OC(=O)C(C)=C1O)[C@H]2C(=O)CC/C=C/C
inactive: Potency (OV90) | Potency (PA-1) | Potency (SKOV3) | Potency (Tov-21-G) | Potency (Tov112D)

COc1cc(CC2COC(c3ccc(OC4OC(CO)C(O)C(O)C4O)c(OC)c3)C2CO)ccc1O (stereo not given)
inactive: Potency (OV90) | Potency (PA-1) | Potency (SKOV3) | Potency (Tov-21-G) | Potency (Tov112D)

CC(C)(O)[C@@H]1CC[C@]2(CO)[C@@H](O)CC[C@](C)(O)[C@H]2[C@@H]1O[C@@H]1O[C@H](CO)[C@@H](O)[C@H](O)[C@H]1O
inactive: Potency (OV90) | Potency (PA-1) | Potency (SKOV3) | Potency (Tov-21-G) | Potency (Tov112D)

CC(C)C1CCC(CO)=CC1/C=C(\CO)C(=O)OCC1(O)CCC(C(C)C)C2C=C(C(=O)O)COC(=O)C21 (stereo not given)
inactive: Potency (OV90) | Potency (PA-1) | Potency (SKOV3) | Potency (Tov-21-G) | Potency (Tov112D)

C[C@@H]1O[C@@H](O[C@H]2[C@@H]3C=CO[C@@H](O[C@@H]4O[C@H](CO)[C@@H](O)[C@H](O)[C@H]4O)[C@@H]3[C@@]3(CO)O[C@@H]23)[C@H](O)[C@H](O)[C@H]1OC(=O)/C=C/c1ccc(O)cc1
inactive: Potency (OV90) | Potency (PA-1) | Potency (SKOV3) | Potency (Tov-21-G) | Potency (Tov112D)

CCC(C)C(=O)OC[C@H]1O[C@H](O[C@H]2O[C@H](CO)[C@@H](O)[C@H](O)[C@H]2O)[C@H](O)[C@@H](O)[C@@H]1O (stereo not given in full)
inactive: Potency (OV90) | Potency (PA-1) | Potency (SKOV3) | Potency (Tov-21-G) | Potency (Tov112D)

CC(C)=CCC(O)[C@](C)(O)C1[C@H](O)C[C@@]2(C)C3CC=C4C(C[C@H](O)[C@@H](O[C@@H]5O[C@H](CO)[C@@H](O)[C@H](O)[C@H]5O)C4(C)C)[C@]3(C)C(=O)C[C@]12C (stereo not given in full)
inactive: Potency (OV90) | Potency (PA-1) | Potency (SKOV3) | Potency (Tov-21-G) | Potency (Tov112D)

Nc1ncnc2c1ncn2[C@H]1O[C@@H](C(=O)N2CCN(CC(=O)Nc3cccc4c3CNC4=O)CC2)[C@H](O)[C@@H]1O
inactive: Potency (OV90) | Potency (PA-1) | Potency (SKOV3) | Potency (Tov-21-G) | Potency (Tov112D)

C=C1CC[C@]2(C(=O)O[C@@H]3O[C@H](CO)[C@@H](O)[C@H](O)[C@H]3O)CC[C@]3(C)C(=CCC4[C@@]5(C)C[C@H](O)[C@@H](O[C@@H]6O[C@H](C(=O)O)[C@@H](O)[C@H](O)[C@H]6O)[C@](C)(C=O)C5CC[C@]43C)C2C1 (stereo not given in full)
inactive: activity change, negative = cytotoxicity (OV90) 2.48% [at 11.6 µM] | activity change, negative = cytotoxicity (PA-1) 8.86% [at 11.6 µM] | activity change, negative = cytotoxicity (SKOV3) -9% [at 11.6 µM] | activity change, negative = cytotoxicity (Tov-21-G) 6.07% [at 11.6 µM] | activity change, negative = cytotoxicity (Tov112D) 5.76% [at 11.6 µM]

CNc1nc(Nc2cn(C(C)(C)C#N)nc2C)ncc1C(F)(F)F
inactive: Potency (OV90) | Potency (PA-1) | Potency (SKOV3) | Potency (Tov-21-G) | Potency (Tov112D)

C[C@H]1CC[C@@]2(OC1)O[C@H]1CC3C4CC[C@H]5C[C@@H](O[C@@H]6O[C@H](CO)[C@H](O[C@@H]7O[C@H](CO)[C@@H](O)[C@H](O[C@@H]8OC[C@@H](O)[C@H](O)[C@H]8O)[C@H]7O[C@@H]7O[C@H](CO)[C@@H](O)[C@H](O)[C@H]7O)[C@H](O)[C@H]6O)[C@H](O)C[C@]5(C)C4=CC(=O)[C@]3(C)[C@H]1[C@@H]2C (stereo not given in full)
inactive: activity change, negative = cytotoxicity (OV90) -5.92% [at 11.6 µM] | activity change, negative = cytotoxicity (PA-1) 7.95% [at 11.6 µM] | activity change, negative = cytotoxicity (SKOV3) 0.679% [at 11.6 µM] | activity change, negative = cytotoxicity (Tov-21-G) -4.82% [at 11.6 µM] | activity change, negative = cytotoxicity (Tov112D) 2.81% [at 11.6 µM]

CCCc1[nH]nc2c1C(c1cc(Cl)cc(Cl)c1O)C(C#N)=C(N)O2 (stereo not given)
inactive: Potency (OV90) | Potency (PA-1) | Potency (SKOV3) | Potency (Tov-21-G) | Potency (Tov112D)

CC(=O)[C@@H]1C[C@H](C(C)(C)O[C@@H]2O[C@H](CO)[C@@H](O)[C@H](O)[C@H]2O)CC[C@@]2(CO)OC(=O)C[C@@H]12
inactive: Potency (OV90) | Potency (PA-1) | Potency (SKOV3) | Potency (Tov-21-G) | Potency (Tov112D)

NC1Nc2ccccc2C1(N)CC1NC(=O)C(Cc2ccccc2)NC(=O)C(Cc2ccccc2)NC1=O (stereo not given)
inactive: Potency (OV90) | Potency (PA-1) | Potency (SKOV3) | Potency (Tov-21-G) | Potency (Tov112D)

COc1cc(C2Oc3c(OC)cc(/C=C/C(=O)OC4CC(O)(C(=O)O)CC(O)C4O)cc3C2CO)ccc1O (stereo not given)
inactive: Potency (OV90) | Potency (PA-1) | Potency (SKOV3) | Potency (Tov-21-G) | Potency (Tov112D)

CC12CC(c3ccoc3)OC(=O)C1CCC1(C)C2CCC(O)C1(C)O (stereo not given)
inactive: Potency (OV90) | Potency (PA-1) | Potency (SKOV3) | Potency (Tov-21-G) | Potency (Tov112D)

CC(C)CC(NC(=O)OCc1ccccc1)C(=O)NC(CC(C)C)C(=O)NC(CCC(=O)O)C(=O)Nc1ccc2ccccc2c1 (stereo not drawn) (Cbz-Leu-Leu-Glu-βNA; configuration not given here)
inactive: Potency (OV90) | Potency (PA-1) | Potency (SKOV3) | Potency (Tov-21-G) | Potency (Tov112D)

COc1ccc(C2OCC3C(c4cc(OC)c5c(c4)OCO5)OCC23)cc1OC (stereo not given)
inactive: Potency (OV90) | Potency (PA-1) | Potency (SKOV3) | Potency (Tov-21-G) | Potency (Tov112D)
